The results in this text go back to PubChem BioAssay (Tox21).

Results filed as inconclusive are left out. Where a call stands in place of a potency, no number is given. Activity calls are given as the source filed them. Calls come from the whole dose curve; as a rule, active = well fitted cell-killing curve with a large enough effect in the repeat runs; inconclusive = weak or mixed curves, or effect the other way; inactive = no such curve, though single readings can be large or run the other way.
Potency is the fitted concentration of half-maximal effect.

The experiment can be described thus: qHTS assay for identifying genotoxic compounds that show differential cytotoxicity against isogenic chicken DT40 cell lines with known DNA damage response pathways - wild type cell line (AID 743012). Note: nearly all actives have a fitted effect of over 60% in size. The settings on record: DT40 wild type chicken cells viability, CellTiter-Glo, 40 h; series mostly up to 68.4 µM. The source says:
U.S. Tox21 Program National Center for Advancing Translational Sciences [NCATS] NIH Chemical Genomics Center [NCGC] U.S. Environmental Protection Agency [EPA] National Institutes of Environmental Health Sciences [NIEHS] National Toxicology Program [NTP] U.S. Food and Drug Administration [FDA] Tox21 Assay Overview: DNA repair pathways play a critical role in cellular homeostasis by repairing DNA damage induced by endogenous processes and xenobiotics. Isogenic chicken DT40 cell lines deficient in different DNA repair pathways can be used to identify genotoxic compounds and aid in characterizing the nature of the DNA damage induced. Two DNA repair-deficient cell lines with disrupted genes, Rad54/Ku70 or Rev3, were used to screen the Tox21 10K compound library. Possible genotoxicity was based on the presence of a significant increase in cytotoxicity in one or more of the DNA repair-deficient cell lines compared to that observed in the parental DNA repair-proficient cell line. CellTiter Glo viability assay (Promega, Madison, WI) was used to measure cell viability in these cells after compound treatment. This assay includes the data from the wild type cell line.
Tox21 Assay Protocol Summary: 300 DT40 wild type cells in 5 uL/well were dispensed into white, solid-bottom 1536-well plates using a Multidrop Combi (ThermoFisher Scientific, Waltham, MA) dispenser. After the assay plates were incubated at 37 C/5% CO2 for approximately 0.5 hour, 23 nL of compounds dissolved in DMSO, positive controls or DMSO only was transferred into the assay plate by a pintool work station (Kalypsys, San Diego, CA). The assay plates were incubated at 37 C/5% CO2 for 40 hours. After 5 uL per well of CellTiter-Glo reagent was added into each well of the assay plates, the plates were incubated for 30 min at room temperature and the luminescence intensity of the plates was measured using a ViewLux (PerkinElmer, Shelton, CT) plate reader.
(Quantitative high-throughput screening tests each substance at several concentrations.)
`CC(C)[C@]12CC(=O)[C@H](C)[C@H]1C2`: the Potency result was “inactive”.
Consider `ClCOCCl`, for which the Potency result is “inactive”.
Then `C=CCCC#N`, with “inactive”; and `Cc1ccc2c(c1)C1CN(C)CCC1N2` (stereo not given), with “inactive”; and `NC1(c2ccccc2)CCCCC1`, with 60.6 µM (active).
Turning to `CC(=O)CN(CC(C)=O)N=O`, the Potency entry is “inactive”.
Turning to `CC(O)CCl` (stereo not given), the Potency result was “inactive”.
Then `Oc1ccc2c3c1O[C@H]1[C@@H](O)C=C[C@H]4[C@@H](C2)NCC[C@@]341`, with “inactive”.
On to `CCCCCCCC(=O)Cl`, for which the Potency result is “inactive”.
`Cl/C=C/CCl`: the Potency entry is “inactive”.
Then `NCC1(CC(=O)O)CCCCC1`, with “inactive”.
Regarding `O=C1CCCCC1Cl` (stereo not given), the Potency entry is “inactive”.
In the case of `CCOC(=O)C(Cl)Cc1cc(-n2nc(C)n(C(F)F)c2=O)c(F)cc1Cl` (stereo not given), the Potency is 54.5 µM (active).
On to `CN1C(=O)COc2c(C(=O)NC3CN4CCC3CC4)cc(Cl)cc21` (stereo not given), for which the Potency entry was “inactive”.
`CCCC[N+](=O)[O-]`: the Potency result is “inactive”.
Then `OCC(Cl)CCl` (stereo not given), with “inactive”; and `C[C@]12C=CC(=O)C=C1CC[C@@H]1[C@@H]2CC[C@@]2(C)[C@H]1CC[C@]2(C)O`, with 23.7 µM (active).
As for `CCCC(C)C1(CC)C(=O)N=C(S)NC1=O` (stereo not given), the Potency result is “inactive”.
Turning to `S=C=S`, the Potency result is “inactive”.
With `C=CCc1cc(OC)c2c(c1)OCO2`, the Potency entry is “inactive”.
For the compound `ClCCCCCCCl`, the Potency entry is “inactive”.
As for `N[C@@H](Cc1ccc(Oc2cc(I)c(O)c(I)c2)c(I)c1)C(=O)O`, the Potency entry was “inactive”.
Take `Cn1c(CCCC(=O)O)nc2cc(N(CCCl)CCCl)ccc21`: the Potency was 26.6 µM (active).
`CC(=O)OCC1=C(C(=O)O)N2C(=O)[C@@H](N)[C@H]2SC1`: the Potency result was “inactive”.
For the compound `BrCCc1ccccc1`, the Potency entry was “inactive”.
As for `CC(=NC#N)N(C)Cc1ccc(Cl)nc1`, the Potency entry is “inactive”.
Then `CC[C@H](N)c1ccccc1`, with “inactive”; and `CN(C)C(=O)Oc1cc(OC(=O)N(C)C)cc(C(O)CNC(C)(C)C)c1` (stereo not given), with “inactive”.
In the case of `[O-][Br+2]([O-])O`, the Potency result is “inactive”.
Then `O=P(O)(O)CN(CP(=O)(O)O)CP(=O)(O)O`, with “inactive”; and `C[C@H](CN1CCOCC1)C(C(=O)N1CCCC1)(c1ccccc1)c1ccccc1`, with 33.2 µM (active).
The value for `O=C/C=C/c1ccco1` was “inactive”.
In the case of `CCNP(=S)(OC)O/C(C)=C/C(=O)OC(C)C` (stereo not given), the Potency was 61.1 µM (active).
As for `COc1ccc2c(C(=O)c3ccc(Cl)cc3)c(C)n(CC(=O)O)c2c1`, the Potency result was “inactive”.
For the compound `Cc1cc(OC(=O)N(C)C)nn1C(=O)N(C)C`, the Potency entry is “inactive”.
`COc1cccc([C@@]2(O)CCCC[C@@H]2CN(C)C)c1`: the Potency result was “inactive”.
Regarding `CCC1(CC)C(=O)C=CNC1=O`, the Potency entry was “inactive”.
As to `CCOC(=O)Nc1cccc(OC(=O)Nc2ccccc2)c1`, the Potency result is “inactive”.
As to `CCN(CCO)CCO`, the Potency result is “inactive”.
For `CNC(=O)NC(O)C(Cl)(Cl)Cl` (stereo not given), the Potency result is “inactive”.
